Assay results as given in paper PMC5540273 (PLoS ONE, 2017).

These molecules were tested on DAPK2. Conditions: concentration: 1 μM, replicates: in singlicate; n = 1.
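Note: KINOMEscan kinase panel screen.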

SMILES | %Inh [%]
COc1cc2ncnc(Nc3cccc(Br)c3)c2cc1OC.Cl [GI230329] | 0
CS(=O)(=O)CCNCc1nc(-c2ccc3ncnc(Nc4ccc(OCc5ccccc5)c(Cl)c4)c3c2)cs1.Cl [GW582764] | 0
COc1ccc2cc(-c3nc(-c4ccccc4C(C)C)[nH]c3-c3ccncc3)ccc2c1 [SB-660566] | 0
COc1ccc(Nc2nccc(N3CCC(NC(=O)C(C)c4ccc(Cl)cc4)CC3)n2)cc1 (stereo not shown) [GSK1379812] | 20
Cc1ccccc1-c1cc(-c2c[nH]nc2-c2ccccn2)ccn1 [GW680061] | 0
CC[C@@H]1CO[C@H](C(=O)Nc2ccccc2)CN1c1cc(-c2ccc3c(N)n[nH]c3c2)nc(NC)n1 [GSK2376236] | 37
O=C1NC(=O)C(c2ccc(Cl)cc2)=C1Nc1cccc(Cl)c1 [SB-317651] | 0
Cc1c(Cn2c3ccccc3n3c(=O)cc(N4CCOCC4)nc23)cccc1C(F)(F)F [GSK2306394] | 4
Cc1ccc(NC(=O)Nc2ccccc2F)cc1-c1ccc(C(=O)Nc2ccncc2)cc1 [GSK1398477] | 17
O=c1cc(N2CCOCC2)nc2n(Cc3cccc(Cl)c3Cl)c3ccccc3n12 [GSK2299009] | 0
CC(=O)c1c(C)c2cnc(Nc3ccn(C)n3)nc2n(C2CCCC2)c1=O | 0
COc1cccc(CNC(=O)NC2CCN(c3ccnc(Nc4ccc(F)cc4)n3)C2)c1 (stereo not shown) [GSK1379723] | 22
CC(=O)c1c(C)c2cnc(Nc3ccc(N4CCNCC4)cn3)nc2n(C2CCCC2)c1=O | 13
COc1cccc(C2=C(Nc3cc(Cl)c(O)c(Cl)c3)C(=O)NC2=O)c1 [SB-390767] | 0
Cc1ccccc1Cn1ccn2c(=O)cc(N3CCOCC3)nc12 [GSK2269905] | 0
Fc1ccc(-c2nn3cccc(F)c3c2-c2ccncc2)cc1 [GW475620] | 0
Cc1nccc(-c2c(-c3ccc(F)cc3)ncn2CCCN2CCOCC2)n1.Cl [SB-282975] | 99.3
Cc1cccc2c(-c3ccncn3)c(-c3ccc(F)cc3)nn12 [GW515532] | 0
COc1ccc(Nc2nccc(NCCNC(=O)Nc3cc(C)ccc3C)n2)cc1 [GSK1379899] | 0

SMILES | %Inh [%]
Nc1nccc(-c2c(-c3ccc(F)cc3)ncn2C2CCN(Cc3ccccc3)CC2)n1 [SB-219980] | 0
CS(=O)(=O)Cc1ccc(Nc2nccc(-c3c(-c4cccc(NC(=O)C5CCCCC5)c4)nn4ncccc34)n2)cc1 [GSK350559] | 9
Cc1ccc(NC(=O)Nc2ccc(Cl)c(C(F)(F)F)c2)cc1-c1ccc(C(=O)Nc2ccncc2)cc1 [GSK1398470] | 21
O=c1cc(N2CCOCC2)nc2n(Cc3ccccc3F)ccn12 [GSK2297428] | 0
O=C(Nc1n[nH]c2nc(-c3ccco3)c(Br)cc12)C1CCN(Cc2ccccc2)C1.O=C(O)[C@H](O)[C@@H](O)C(=O)O (stereo not shown) [SB-742034] | 28
CCn1c(-c2c(N)noc2C)nc2cnccc21 [SB-737856] | 0
Cn1cnc2c(N)ncnc21 [SKF-97623] | 0
O=C(Nc1n[nH]c2cc(-c3ccsc3)ccc12)C1CC1 [SB-732932] | 41
CN1c2ccc(-c3ccc(C(N)=O)cc3)cc2-c2[nH]ncc2S1(=O)=O | 18
Cl.Cl.Cl.N#Cc1ccc(CCNc2nccc(-c3cccc(CN4CCNCC4)c3)n2)cc1 [GSK2137462] | 19
Cn1cncc1C(=O)NC1CCN(c2ccnc(Nc3ccc(F)cc3)n2)C1 (stereo not shown) [GSK1379717] | 0
CS(=O)(=O)CCNCc1nc(-c2ccc3ncnc(Nc4ccc5c(cnn5Cc5ccccc5)c4)c3c2)cs1.Cl.Cl [GW569716] | 0
Cc1cnc(N)c(/C=C/c2cncc(C(=O)NCCc3ccc(Cl)cc3Cl)c2)c1.Cl [GSK190937] | 7
CNCc1ccc2nc(NC(=O)c3ccc(C(C)(C)C)cc3)cn2c1 | 0
CNc1cc(-c2ccc3c(N)n[nH]c3c2)nc(N)n1 [GSK2224810] | 17
CNc1nc(-c2ccc3c(N)n[nH]c3c2)cc(N2C[C@@H](C(=O)Nc3ccccc3)CC[C@H]2C)n1 [GSK2298859] | 30
COc1ccc(Nc2nccc(N3CCC(NC(=O)c4cc5ccccc5s4)C3)n2)cc1 (stereo not shown) [GSK1379738] | 0
COc1ccc(CSc2nnc(-c3ccc4nccn4c3)o2)cc1C(F)(F)F | 0
